About 18,000 (4.4%) of roughly 410,000 compounds were called active. About 7% were inconclusive and are not listed. Many of the other results were omitted from the sample, so actives are more common in it than they were. Values without a mark were called inactive. Cut-off read from the data, not from the text of the source: active = activity change below about -60%; inconclusive = no clear call, values can overlap the other calls; inactive = above about -39%.
Assay: qHTS Assay for inhibitors of the human cytomegalovirus (HCMV)
Details: HFF cells, HCMV-luciferase reporter, 72 h; at 57.5 µM; hits give low values
Procedure, shortened: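 After 16 h attachment at 37C, HFF cells received test compound and HCMV-luciferase (1 PFU/cell); reporter luminescence read 72 h later, data normalized against buffer-only and known inhibitor Salinomycin.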
`Cc1ccc2nc(-c3ccccc3)c(CC3CCCCC3)n2c1` showed an activity change, negative = inhibition of 43.3%. Work on `CC(C)c1ccc(NC(=O)c2ccc3c(O)c(S(=O)(=O)c4ccccc4)c(=O)[nH]c3c2)cc1` yielded an activity change, negative = inhibition of 2.46%. In the case of `COc1ccc(S(=O)(=O)N2CCN(C(=O)c3cccs3)CC2)cc1OC`, the activity change, negative = inhibition is reported as 1.26%. `CCOC(=O)c1c(C)oc2ccc(N(C(=O)c3ccncc3)S(=O)(=O)c3ccc(CC)cc3)cc12` showed an activity change, negative = inhibition of -6.14%. For `COc1ccc(C(=O)Oc2ccc(-c3nnco3)cc2)cc1S(=O)(=O)N1CCOCC1`, the activity change, negative = inhibition was -83.8% (active). `O=C(NCc1ccc(F)cc1)c1ccc(Cn2c(SCc3ccc(F)cc3)nc3cccnc32)cc1` gave an activity change, negative = inhibition of 16%. Compound `O=C(Nc1ccc(F)cc1)Nc1nnc([C@H]2C[C@H](O)[C@@H](CO)O2)s1` has an activity change, negative = inhibition of 30.2%. `COc1ccc(CNc2nc(-c3ccc(Cl)cc3)nn2S(=O)(=O)c2ccc(C)cc2)cc1` showed an activity change, negative = inhibition of 9.27%. `COc1cc2c(cc1NC(=O)CN1CCN(S(=O)(=O)c3ccc(F)cc3)CC1)oc1ccccc12` gave an activity change, negative = inhibition of 63.3%. For `Cc1ccc2c(c1)N(S(=O)(=O)c1cc(-c3cc(C)no3)ccc1C)CCO2`, the activity change, negative = inhibition was -81.3% (active). In the case of `COc1ccc2oc(-c3ccc(C)c(NC(=O)c4sc5ccccc5c4Cl)c3)nc2c1`, the activity change, negative = inhibition is reported as 47.4%. `COc1ccccc1-n1c(-c2ccc(C)cc2)cn2c3c(=O)n(C)c(=O)n(C)c3nc12` gave an activity change, negative = inhibition of -0.712%. In the case of `N#Cc1ccc(CSc2ncccn2)cc1`, the activity change, negative = inhibition is reported as 4.06%. `CCc1ccc(CCC(=O)Nc2ccc(S(N)(=O)=O)cc2)o1` gave an activity change, negative = inhibition of -16.8%. For `CN(C)CCNC(=O)Cc1ccc([N+](=O)[O-])cc1`, the activity change, negative = inhibition was -3.93%. With `O=C(NCC(F)(F)F)c1ccc(S(=O)(=O)NCCc2ccc3c(c2)OCCO3)cc1` the activity change, negative = inhibition was -6.01%. `COc1ccc(-c2onc(C)c2C)cc1S(=O)(=O)NCC1CCN(Cc2cccc(F)c2)CC1` gave an activity change, negative = inhibition of 0%. `O=C(CC1Sc2ccccc2NC1=O)NNc1ccc(Cl)c(Cl)c1` (centres undefined) showed an activity change, negative = inhibition of -35.8%. In the case of `COc1ccc(NC(=O)CSC2=Nc3ccccc3C3=NC(CC(=O)NCc4ccccc4OC)C(=O)N23)cc1Cl` (centres undefined), the activity change, negative = inhibition is reported as 17.7%. Compound `O=C(COC(=O)c1cc([N+](=O)[O-])ccc1NCc1ccccc1)NC1CCCCC1` has an activity change, negative = inhibition of -19.2%. In the case of `CCC(=O)N1CCc2cc(S(=O)(=O)NC(C(=O)N3CCc4ccccc4C3)C(C)C)ccc21` (centres undefined), the activity change, negative = inhibition is reported as -14.7%. In the case of `Cc1nc2c(-c3ccccc3)c(C)nn2c(C)c1CCC(=O)NCCc1ccccc1`, the activity change, negative = inhibition is reported as 11.4%. With `CN1CCN(C(=O)CCc2ncc(C(F)(F)F)cc2Cl)CC1` the activity change, negative = inhibition was -28.5%. In the case of `Cc1ccc(S(=O)(=O)Nc2ccc3ncccc3c2)cc1`, the activity change, negative = inhibition is reported as -97.8% (active). `COc1cccc(CCNC(=O)c2cccc(NC(=O)C3=C(C)OCCS3)c2)c1` gave an activity change, negative = inhibition of -34.7%. In the case of `O=C(Nc1ccc(-c2nc3cc(NC(=O)c4ccccc4Cl)ccc3o2)cc1)c1ccccc1Cl`, the activity change, negative = inhibition is reported as -35.6%. Compound `CCc1ccc(NC(=O)CN2C(=O)CCSc3ccc(S(=O)(=O)N4CCCC4)cc32)cc1` has an activity change, negative = inhibition of 14.8%. With `COc1ccccc1NC(=O)CN(c1ccccc1OC)S(=O)(=O)c1ccccc1` the activity change, negative = inhibition was -93.1% (active). With `CCOC(=O)c1c(NC(C)=O)c2c3c(sc2n1Cc1c(C)cc(C)cc1C)CCCC3` the activity change, negative = inhibition was -73.8% (active). In the case of `O=c1c2ccccc2nc2n1C(CSc1ccc(Cl)cc1)CN2` (centres undefined), the activity change, negative = inhibition is reported as 59.6%. For `CN(C(=O)COc1ncnc2c1cnn2-c1ccccc1)C1CCCCC1`, the activity change, negative = inhibition was -21.9%. Work on `Cc1ccc([C@H]2C[C@H](O)[C@@H](n3cc(COC(=O)c4ccccc4)nn3)CN2C(=O)C2CCCCC2)cc1` yielded an activity change, negative = inhibition of 1.46%. In the case of `Cc1occc1C(=O)NC1CCCN(Cc2ccc(CC(C)C)cc2)C1` (centres undefined), the activity change, negative = inhibition is reported as -69.3% (active). Work on `O=C1NC(Cc2ccccc2)c2nc3ccc(Br)cc3c(=O)n2-c2cc3ccccc3cc21` (centres undefined) yielded an activity change, negative = inhibition of 17%. Work on `CC(C)[C@@H](NC(=O)OC(C)(C)C)C(=O)NCC1CCC(C(=O)N[C@@H](Cc2ccccc2)C(=O)O)CC1` (some centres undefined) yielded an activity change, negative = inhibition of -17.7%. In the case of `CCOC(=O)c1c(CN2CCOCC2)n(-c2ccccc2)c2ccc(O)cc12`, the activity change, negative = inhibition is reported as -73% (active). In the case of `COc1ccc(Cl)cc1NC(=O)CSc1nc2ccccc2c2nc(-c3ccccc3)nn12`, the activity change, negative = inhibition is reported as 11.6%. With `COc1cccc(N2CC(NC(=O)/C=C\c3ccccc3)CC2=O)c1` (centres undefined) the activity change, negative = inhibition was 81.9%. For `Cc1cc(C(=O)NC2CCCc3c2cnn3-c2cccc(C)c2C)c(C)o1` (centres undefined), the activity change, negative = inhibition was -73.8% (active). Compound `CCc1ccccc1NC(=O)/C(=C/c1ccccc1)c1ccccc1` has an activity change, negative = inhibition of -13.4%. For `COc1ccccc1CNC(=O)c1ccc(NC(=O)N2CC(C)Sc3ccccc32)cc1` (centres undefined), the activity change, negative = inhibition was -6.59%. Work on `O=C(NCCc1ccc(F)cc1)c1ccc2nccnc2c1` yielded an activity change, negative = inhibition of 104%. In the case of `CCN(CCCNC(=O)c1cc2cc3cc(OC)ccc3nc2s1)c1ccccc1`, the activity change, negative = inhibition is reported as 44.1%. In the case of `Fc1ccc(CN2CCc3nc(Nc4ccccc4)ncc3C2)cc1F`, the activity change, negative = inhibition is reported as -18.4%. Work on `COc1ccc(S(=O)(=O)N2CCN(CC(=O)N3CCOCC3)CC2)cc1OC` yielded an activity change, negative = inhibition of 4.11%. `Cc1ccc(Nc2nc3ccccc3nc2-n2nc(C)cc2C)c(Cl)c1` gave an activity change, negative = inhibition of 2.84%. With `O=c1oc2ccccc2cc1-c1csc(Nc2ccc(O)cc2)n1` the activity change, negative = inhibition was -87.2% (active). For `O=C(NN1C(=O)C2C3C=CC(C4CC34)C2C1=O)c1ccc(Cl)cc1` (centres undefined), the activity change, negative = inhibition was 11.6%. Work on `c1ccc2cc(CCCc3cc4ccccc4cn3)ncc2c1` yielded an activity change, negative = inhibition of -18.2%. Compound `Cc1coc2cc3oc(=O)c(CCC(=O)O)c(C)c3cc12` has an activity change, negative = inhibition of -38.4%. In the case of `CCOc1ccc(NC(=S)NC(=O)/C=C/c2ccc(OC)cc2)c([N+](=O)[O-])c1`, the activity change, negative = inhibition is reported as 40.2%. For `CN(C(=O)CCN1C(=O)/C(=C/c2ccccc2F)SC1=S)C1CCS(=O)(=O)C1` (centres undefined), the activity change, negative = inhibition was -63.4% (active). Work on `CCOc1ccc(N(CC)C(=O)C2CCN(S(=O)(=O)c3cccc4nonc34)CC2)cc1` yielded an activity change, negative = inhibition of -9.41%. `CCOCCCNC(=S)Nc1ccc2nc(N3CCN(CC)CC3)cc(C)c2c1` gave an activity change, negative = inhibition of -1.19%. For `CCn1c(SCC(=O)NC2CC2)nnc1-c1ccncc1`, the activity change, negative = inhibition was 56.4%. Work on `COc1ccc(CC(=O)Nc2ccc3c(c2)CCC3)cc1S(=O)(=O)N1CCOCC1` yielded an activity change, negative = inhibition of -10.6%. `O=C1Nc2cc(Cl)c(Cl)cc2N(O)N1c1ccccc1Cl` gave an activity change, negative = inhibition of -10%. In the case of `COc1ccc(C(=O)NC2CC(C)(C)Cc3c2cnn3-c2ccccc2)c(OC)c1` (centres undefined), the activity change, negative = inhibition is reported as -62.5% (active). Compound `COc1ccc(C(=O)COC(=O)C(O)c2ccccc2)c(OC)c1` (centres undefined) has an activity change, negative = inhibition of -26%. Compound `Cc1ccc(Cn2c(CNC(=O)Cc3cccc(C)c3)nc3cccnc32)cc1` has an activity change, negative = inhibition of -7.33%. `Cn1c(=O)c2c(nc(Oc3ccc(C#N)cc3)n2Cc2ccc(Cl)cc2Cl)n(C)c1=O` gave an activity change, negative = inhibition of -9.46%. For `Cc1cc(NC(=O)CSCc2ccccc2C)no1`, the activity change, negative = inhibition was -34.5%. For `CCOc1cc(C2c3c(-c4ccc(Br)cc4)n[nH]c3C(=O)N2c2ccc(Cl)cc2)ccc1O` (centres undefined), the activity change, negative = inhibition was -106% (active). For `O=[N+]([O-])c1ccccc1S(=O)(=O)Nc1cccc2cccnc12`, the activity change, negative = inhibition was -100% (active). `CCOC(=O)C1CCN(C(=O)Nc2cccc(OC)c2)CC1` gave an activity change, negative = inhibition of 5.16%. For `O=C(CC(NCc1cccnc1)C(=O)O)Nc1ccc(O)cc1` (centres undefined), the activity change, negative = inhibition was 5.47%. For `COc1cc(CNCCSc2nnnn2C)ccc1OCc1c(F)cccc1Cl`, the activity change, negative = inhibition was -60.3% (active). With `O=C(C[C@H]1C(=O)N(c2ccc(F)c(F)c2)C[C@@H]1Cc1ccccc1)Nc1ccccc1` the activity change, negative = inhibition was -93.1% (active). For `CCOc1ccc2nc(N3CCC(C(=O)Nc4cc(C)ccc4C)CC3)sc2c1`, the activity change, negative = inhibition was 20%. `Cc1ccc(C)c(N2CCN(Cc3nnc(-c4ccccc4)o3)CC2)c1` showed an activity change, negative = inhibition of 27.7%. Work on `C[C@@H]1CN([C@@H](C)CO)C(=O)c2cc(NC(=O)C3CC3)ccc2O[C@H]1CN(C)C` yielded an activity change, negative = inhibition of 34.3%. Compound `Cc1cc([N+](=O)[O-])c(NC2CCCCC2)c([N+](=O)[O-])c1` has an activity change, negative = inhibition of -18.1%. Compound `Cc1ccc(C(=O)NC2CCCC(C)C2C)cc1S(=O)(=O)N1CCCCC1` (centres undefined) has an activity change, negative = inhibition of -22.8%. Work on `CCOc1ccccc1NC(=O)Cn1c(=O)n(Cc2ccccc2)c(=O)c2c(C)c(C(=O)N(C)C)sc21` yielded an activity change, negative = inhibition of -19.6%. In the case of `CC1CCN(c2ccc3c(c2)S(=O)(=O)c2cc(C(=O)O)ccc2C3=O)CC1`, the activity change, negative = inhibition is reported as 22.6%. Work on `Cn1c(=O)c2c(nc(NCc3ccccc3)n2CC(N)=O)n(C)c1=O` yielded an activity change, negative = inhibition of -13.4%. Compound `Cc1ccccc1CN1CCC(CNC(=O)c2cc3ccc4cccnc4c3[nH]2)CC1` has an activity change, negative = inhibition of -34.7%. With `COc1ccc2c(c1)C(=C(C#N)C#N)C(=O)N2CCc1ccccc1` the activity change, negative = inhibition was 32.5%. Compound `COC(=O)C1=C(C)N(C(C)c2ccccc2)C(=O)/C1=C\c1ccco1` (centres undefined) has an activity change, negative = inhibition of 29.2%. With `CCC(=O)/C=C1\Sc2ccccc2N1CC` the activity change, negative = inhibition was -68.7% (active). `COc1ccc(/C=N/OCc2ccccc2C#N)c(OC)c1` showed an activity change, negative = inhibition of 50.3%. For `O=C(Cn1c(-c2cccs2)cc2ccccc21)NCCc1ccc(Cl)cc1`, the activity change, negative = inhibition was -112% (active). With `COc1ccc(C2NC(=O)N(C)C3=C2C(=O)N(c2ccc(C(=O)O)cc2)C3)cc1` (centres undefined) the activity change, negative = inhibition was 15.3%. In the case of `Nc1c(C(=O)OCC(=O)Nc2ccc(OC(F)F)cc2)[nH]c(=O)[nH]c1=O`, the activity change, negative = inhibition is reported as -34.6%. `CCCCN=C(N)/C(C(=O)OCC)=C(\O)c1ccc(OC)cc1` showed an activity change, negative = inhibition of -26.4%. Compound `COc1cccc(C(c2c(O)cc(C)n(Cc3ccco3)c2=O)N2CCN(c3ccccc3)CC2)c1` (centres undefined) has an activity change, negative = inhibition of 7.72%. For `COc1cccc(/C=C/c2ccc3ccccc3n2)c1OC(C)=O`, the activity change, negative = inhibition was -95.1% (active). `COc1ccc(C(CNC(=O)c2cc(S(=O)(=O)Nc3cccc(C)c3)ccc2C)N2CCCC2)cc1` (centres undefined) gave an activity change, negative = inhibition of -30.6%. `O=C(c1n[nH]c2c1CCC2)N1CCCC(Nc2cccc(F)c2)C1` (centres undefined) gave an activity change, negative = inhibition of 9.79%.
% is set by controls: 0 for no effect and ±100 for the full control effect.
